PubChem BioAssay AID1159580 (chemical genetic matrix, 2015)
Out of some 5,500 compounds screened, about 2,000 (36%) were called active. Inconclusive results (about 18%) are left out. No stated cut-off is given here; in the data, active means normalized growth mostly below about 0.91 (no sharp cut-off); inconclusive means no clear call, values can overlap the other calls; inactive means mostly above about 0.92. The list shows a part of the results.

Test: chemical genetic growth profiling, strain panel (AID 1159580);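 further: tested at 20 µM; growth read once vehicle control cultures reached saturation at 30 °C; 1 = growth at the plate median or of vehicle wells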
Details: S. cerevisiae deletion strains, growth OD

Measured: normalized growth

OC(CN1CCC(Cc2ccc(F)cc2)CC1)c1ccc(Cl)cc1 (centres undefined)
inactive: locus YAL040C, strain CLN3, stronger effect = lower value 0.991 | locus YCL061C, strain MRC1 (second series), stronger effect = lower value 0.997 | locus YDR150W, strain NUM1, stronger effect = lower value 0.999 | locus YDR363W, strain ESC2, stronger effect = lower value 1.05 | locus YER002W, strain NOP16, stronger effect = lower value 1.03 | locus YGR229C, strain SMI1, stronger effect = lower value 1.07 | locus YJR075W, strain HOC1, stronger effect = lower value 1.01 | locus YMR263W, strain SAP30, stronger effect = lower value 0.992 | locus YNL128W, strain TEP1, stronger effect = lower value 1.01 | locus YNL175C, strain NOP13, stronger effect = lower value 1 | locus YNL197C, strain WHI3, stronger effect = lower value 1.01 | locus YNL224C, strain SQS1, stronger effect = lower value 1 | locus YOR083W, strain WHI5 (second series), stronger effect = lower value 1.05 | locus YPL055C, strain LGE1, stronger effect = lower value 1.01
